# Assay results as given in PubChem BioAssay (EPA / NIEHS).
# Records with an inconclusive call do not appear. The source made the active and inactive calls. The calls were made as follows: active = hit-call score of the fitted dose curve at least 0.9, where 1 is the maximum; inconclusive = response in the unintended direction; inactive = score below 0.9.
# Legend:
# [1] = target: human Casein Kinase 2- alpha 2 beta 2 (CK2a2b2), CSNK2A1 (gene 1457) (UniProt P68400); assay: NVS_ENZ_hCK2a2b2: NovaScreen (NVS) Enzymatic Assay for human Casein Kinase 2- alpha 2 beta 2 (CK2a2b2) (AID 2283147)
# Summary of the method: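 Compounds were first screened in duplicate at 25 uM, and those passing the threshold were re-tested in concentration series up to a 50 uM maximum. Kinase activity of recombinant human CK2 α2β2 was measured 1 h after dosing by fluorescent substrate/product mobility-shift separation.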
# [2] = target: human Esterase Plasma (ES), BCHE (gene 590) (UniProt P06276); assay: NVS_ENZ_hES: NovaScreen (NVS) Enzymatic Assay for human Esterase Plasma (ES) (AID 2283157)
# Chain of human Esterase Plasma (ES), BCHE (gene 590) (P06276 whole entry, looked up): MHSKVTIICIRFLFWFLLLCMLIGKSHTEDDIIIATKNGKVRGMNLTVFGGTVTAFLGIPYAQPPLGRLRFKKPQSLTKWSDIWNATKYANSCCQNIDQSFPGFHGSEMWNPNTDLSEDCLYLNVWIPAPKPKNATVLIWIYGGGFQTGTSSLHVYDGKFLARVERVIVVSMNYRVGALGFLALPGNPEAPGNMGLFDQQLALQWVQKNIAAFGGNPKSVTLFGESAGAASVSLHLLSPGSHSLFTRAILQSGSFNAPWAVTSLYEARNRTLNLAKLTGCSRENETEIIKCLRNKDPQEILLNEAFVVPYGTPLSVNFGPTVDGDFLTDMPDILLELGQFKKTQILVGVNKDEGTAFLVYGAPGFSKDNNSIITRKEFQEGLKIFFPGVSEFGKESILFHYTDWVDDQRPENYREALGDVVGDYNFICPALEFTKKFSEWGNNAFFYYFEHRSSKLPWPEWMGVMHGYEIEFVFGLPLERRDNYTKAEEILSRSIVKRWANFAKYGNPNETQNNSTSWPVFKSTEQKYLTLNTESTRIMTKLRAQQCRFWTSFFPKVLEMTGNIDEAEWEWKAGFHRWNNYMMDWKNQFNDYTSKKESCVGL
# Summary of the method: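 Screening ran at 25 uM in duplicate, followed by singleton concentration series reaching 50 uM for actives. Human plasma protein, colorimetric detection, 0.25 h exposure, DMSO negative control.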
# [3] = target: human Ephrin type-A Receptor 1 (EphA1), EPHA1 (gene 2041) (UniProt P21709); assay: NVS_ENZ_hEphA1: NovaScreen (NVS) Enzymatic Assay for human Ephrin type-A Receptor 1 (EphA1) (AID 2283158);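 also: activity is signal loss versus DMSO meaning EphA1 kinase inhibition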
# Chain of human Ephrin type-A Receptor 1 (EphA1), EPHA1 (gene 2041) (P21709 whole entry, looked up): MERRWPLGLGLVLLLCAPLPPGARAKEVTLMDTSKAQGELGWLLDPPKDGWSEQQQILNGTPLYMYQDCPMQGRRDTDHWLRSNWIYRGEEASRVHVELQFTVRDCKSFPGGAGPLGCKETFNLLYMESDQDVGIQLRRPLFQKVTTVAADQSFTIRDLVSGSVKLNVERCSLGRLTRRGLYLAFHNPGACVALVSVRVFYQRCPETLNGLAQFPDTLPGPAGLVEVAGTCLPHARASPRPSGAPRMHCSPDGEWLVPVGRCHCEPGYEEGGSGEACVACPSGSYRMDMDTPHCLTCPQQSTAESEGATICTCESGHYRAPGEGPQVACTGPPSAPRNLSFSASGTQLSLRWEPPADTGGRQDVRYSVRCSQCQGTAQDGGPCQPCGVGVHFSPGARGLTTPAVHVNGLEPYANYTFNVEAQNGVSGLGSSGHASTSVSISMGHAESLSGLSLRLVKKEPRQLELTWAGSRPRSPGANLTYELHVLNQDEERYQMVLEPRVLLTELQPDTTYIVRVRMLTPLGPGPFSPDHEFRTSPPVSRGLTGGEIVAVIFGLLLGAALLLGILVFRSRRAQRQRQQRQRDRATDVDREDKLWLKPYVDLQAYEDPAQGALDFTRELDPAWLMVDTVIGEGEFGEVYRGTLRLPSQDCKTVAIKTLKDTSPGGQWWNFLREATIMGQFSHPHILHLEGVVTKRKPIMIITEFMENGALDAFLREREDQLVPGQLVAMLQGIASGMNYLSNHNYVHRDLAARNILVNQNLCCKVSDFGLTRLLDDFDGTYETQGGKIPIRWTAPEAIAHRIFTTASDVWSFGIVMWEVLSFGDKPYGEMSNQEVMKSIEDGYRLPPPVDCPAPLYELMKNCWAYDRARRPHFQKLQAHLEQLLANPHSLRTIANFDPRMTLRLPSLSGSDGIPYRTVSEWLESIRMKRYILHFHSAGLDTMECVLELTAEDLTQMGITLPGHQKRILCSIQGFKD
# Summary of the method: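 Fluorescent substrate conversion, resolved by mobility-shift separation, measured 1 hour post-dosing using recombinant enzyme; signal loss relative to DMSO baseline. Single-concentration duplicates at 25 uM preceded singleton concentration series topping at 50 uM.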
# [4] = target: human FYN Proto-Oncogene, Src family Tyrosine Kinase (Fyn), FYN (gene 2534) (UniProt P06241); assay: NVS_ENZ_hFyn: NovaScreen (NVS) Enzymatic Assay for human FYN Proto-Oncogene, Src family Tyrosine Kinase (Fyn) (AID 2283161)
# Chain of human FYN Proto-Oncogene, Src family Tyrosine Kinase (Fyn), FYN (gene 2534) (P06241 whole entry, looked up): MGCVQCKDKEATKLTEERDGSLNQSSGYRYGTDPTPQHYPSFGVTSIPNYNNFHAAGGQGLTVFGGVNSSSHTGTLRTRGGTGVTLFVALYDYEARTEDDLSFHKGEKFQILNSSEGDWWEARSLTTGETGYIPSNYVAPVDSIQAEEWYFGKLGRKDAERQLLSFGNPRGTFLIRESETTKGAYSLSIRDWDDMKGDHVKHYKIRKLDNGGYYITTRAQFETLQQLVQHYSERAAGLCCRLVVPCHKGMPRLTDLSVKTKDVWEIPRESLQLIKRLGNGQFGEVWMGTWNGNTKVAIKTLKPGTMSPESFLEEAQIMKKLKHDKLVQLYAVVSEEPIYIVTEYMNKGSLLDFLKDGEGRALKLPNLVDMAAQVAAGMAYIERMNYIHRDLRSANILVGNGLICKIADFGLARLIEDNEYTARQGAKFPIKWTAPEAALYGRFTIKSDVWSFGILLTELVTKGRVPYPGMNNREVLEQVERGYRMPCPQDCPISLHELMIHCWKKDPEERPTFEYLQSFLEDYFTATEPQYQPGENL
# Summary of the method: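 Cell-free kinase activity read by fluorescence after mobility-shift separation of substrate and product, 1 h post-dose. Initial single concentration 25 uM in duplicate, then concentration-response follow-up; DMSO baseline.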
# [5] = target: Glycogen synthase kinase-3 beta (Homo sapiens) (UniProt P49841); assay: NVS_ENZ_hGSK3b: NovaScreen (NVS) Enzymatic Assay for human Glycogen Synthase Kinase-3 beta (GSK3b) (AID 2283165)
# Chain of Glycogen synthase kinase-3 beta (Homo sapiens) (P49841 whole entry, looked up): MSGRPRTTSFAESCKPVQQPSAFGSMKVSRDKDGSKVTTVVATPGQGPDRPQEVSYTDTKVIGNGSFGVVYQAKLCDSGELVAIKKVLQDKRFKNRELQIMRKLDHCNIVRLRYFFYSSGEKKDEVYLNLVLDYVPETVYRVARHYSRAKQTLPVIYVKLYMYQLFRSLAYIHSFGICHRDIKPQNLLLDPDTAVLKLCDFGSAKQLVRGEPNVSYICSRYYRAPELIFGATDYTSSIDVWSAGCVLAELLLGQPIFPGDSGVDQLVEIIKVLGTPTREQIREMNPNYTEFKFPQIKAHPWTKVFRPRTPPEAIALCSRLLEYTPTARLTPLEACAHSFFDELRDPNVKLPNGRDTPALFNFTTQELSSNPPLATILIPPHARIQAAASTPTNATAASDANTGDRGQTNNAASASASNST
# Summary of the method: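 Recombinant enzyme with specific fluorescent substrate, 1 h, product separated by electrophoretic mobility shift. Primary duplicate screen at 25 uM; actives (e.g. 30% inhibition) followed in singleton concentration-response to 50 uM. Signal loss fitted versus DMSO.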
# [6] = target: human Janus Kinase 2 (Jak2), JAK2 (gene 3717) (UniProt O60674); assay: NVS_ENZ_hJak2: NovaScreen (NVS) Enzymatic Assay for human Janus Kinase 2 (Jak2) (AID 2283169)
# Summary of the method: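 Single-point duplicate screen at 25 uM, with hits run in concentration series to a 50 uM top dose. Substrate-product separation by mobility shift with fluorescence detection, 1 h post-dosing; DMSO baseline.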
# [7] = target: human Insulin Receptor (InsR), INSR (gene 3643) (UniProt P06213); assay: NVS_ENZ_hInsR: NovaScreen (NVS) Enzymatic Assay for human Insulin Receptor (InsR) (AID 2283168)
# Summary of the method: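 Cell-free enzyme assay read 1 h post-dose by fluorescence after substrate/product mobility-shift separation. Duplicate 25 uM primary screen, then singleton concentration-response up to 50 uM for compounds passing threshold; loss of signal vs DMSO.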
# [8] = target: human Ephrin type-B Receptor 1 (EphB1), EPHB1 (gene 2047) (UniProt P54762); assay: NVS_ENZ_hEphB1: NovaScreen (NVS) Enzymatic Assay for human Ephrin type-B Receptor 1 (EphB1) (AID 2283154)
# Summary of the method: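 Recombinant EphB1 activity read by fluorescence after mobility-shift separation of product from substrate, 1 h post-dosing. Compounds screened in duplicate at 25 uM; inhibition scored as signal loss relative to DMSO.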
# [9] = target: human MAP Kinase-Activated Protein Kinase 2 (MAPKAPK2), MAPKAPK2 (gene 9261) (UniProt P49137); assay: NVS_ENZ_hMAPKAPK2: NovaScreen (NVS) Enzymatic Assay for human MAP Kinase-Activated Protein Kinase 2 (MAPKAPK2) (AID 2283178)
# Chain of human MAP Kinase-Activated Protein Kinase 2 (MAPKAPK2), MAPKAPK2 (gene 9261) (P49137 whole entry, looked up): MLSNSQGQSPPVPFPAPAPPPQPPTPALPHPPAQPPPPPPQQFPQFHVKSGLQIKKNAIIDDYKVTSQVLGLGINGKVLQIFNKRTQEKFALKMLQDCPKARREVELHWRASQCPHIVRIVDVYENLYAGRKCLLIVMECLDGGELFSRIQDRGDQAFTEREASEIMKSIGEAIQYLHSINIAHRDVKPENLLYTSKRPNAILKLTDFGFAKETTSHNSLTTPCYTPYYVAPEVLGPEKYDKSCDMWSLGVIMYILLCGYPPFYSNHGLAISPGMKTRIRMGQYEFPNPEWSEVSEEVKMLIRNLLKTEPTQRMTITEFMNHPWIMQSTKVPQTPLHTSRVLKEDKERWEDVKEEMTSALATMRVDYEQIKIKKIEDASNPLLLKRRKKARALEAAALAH
# Summary of the method: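 Chemicals screened in duplicate at 25 uM, then to 50 uM top concentration in concentration-response, against recombinant human MAPKAPK2; substrate conversion read 1 hr post-dosing by fluorescence after electrophoretic mobility-shift separation, loss-of-signal relative to DMSO.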
# [10] = target: human Caspase 8 (CASP8), CASP8 (gene 841) (UniProt Q14790); assay: NVS_ENZ_hCASP8: NovaScreen (NVS) Enzymatic Assay for human Caspase 8 (CASP8) (AID 2283146)
# Chain of human Caspase 8 (CASP8), CASP8 (gene 841) (Q14790 whole entry, looked up): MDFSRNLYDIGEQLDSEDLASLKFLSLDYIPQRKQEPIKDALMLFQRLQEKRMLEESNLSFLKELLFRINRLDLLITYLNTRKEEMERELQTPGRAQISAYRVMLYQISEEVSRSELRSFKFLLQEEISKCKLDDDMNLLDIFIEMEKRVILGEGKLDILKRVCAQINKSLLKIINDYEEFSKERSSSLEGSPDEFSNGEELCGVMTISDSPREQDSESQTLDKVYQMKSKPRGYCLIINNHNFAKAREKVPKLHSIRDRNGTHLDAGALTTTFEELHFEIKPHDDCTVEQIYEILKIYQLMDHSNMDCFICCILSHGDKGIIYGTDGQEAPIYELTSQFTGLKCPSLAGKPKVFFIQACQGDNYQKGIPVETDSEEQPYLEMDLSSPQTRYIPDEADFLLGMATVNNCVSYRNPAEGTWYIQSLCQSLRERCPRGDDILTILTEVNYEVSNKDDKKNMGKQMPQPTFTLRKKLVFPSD
# Summary of the method: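 The primary screen tested compounds in duplicate at a single 25 uM concentration, with actives followed up in concentration series. Activity of recombinant (E. coli) protease was measured by fluorescence 1 h post-dose, as signal loss against DMSO.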
# [11] = target: human Dual Specificity Protein Phosphatase 3 (DUSP3), DUSP3 (gene 1845) (UniProt P51452); assay: NVS_ENZ_hDUSP3: NovaScreen (NVS) Enzymatic Assay for human Dual Specificity Protein Phosphatase 3 (DUSP3) (AID 2283152);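 also: phosphatase activity of recombinant human DUSP3 on a fluorogenic substrate without cells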
# Chain of human Dual Specificity Protein Phosphatase 3 (DUSP3), DUSP3 (gene 1845) (P51452 whole entry, looked up): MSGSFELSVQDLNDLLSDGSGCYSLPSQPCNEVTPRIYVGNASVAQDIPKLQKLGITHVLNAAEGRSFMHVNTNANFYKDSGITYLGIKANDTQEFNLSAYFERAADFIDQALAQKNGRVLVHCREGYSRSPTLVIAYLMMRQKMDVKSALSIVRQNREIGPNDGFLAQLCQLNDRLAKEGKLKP
# Summary of the method: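 Cell-free fluorescence-intensity enzyme activity assay with recombinant protein and substrate; loss of signal fitted relative to DMSO baseline. Primary screen in duplicate at 25 uM, actives then run in concentration series; measured 0 h after dosing.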
# [12] = target: Histone deacetylase 3 (Homo sapiens) (UniProt O15379); assay: NVS_ENZ_hHDAC3: NovaScreen (NVS) Enzymatic Assay for human Histone Deacetylase 3 (HDAC3) (AID 2283163)
# Summary of the method: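 Cell-free enzyme format: loss of fluorescent product after mobility-shift separation, 1 h incubation, recombinant human HDAC3. Single 25 uM duplicate screen first, then concentration series to a 50 uM top for hits; DMSO as baseline.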
# [13] = target: human c-Jun N-terminal Kinases (JNK2), MAPK9 (gene 5601) (UniProt P45984); assay: NVS_ENZ_hJNK2: NovaScreen (NVS) Enzymatic Assay for human c-Jun N-terminal Kinases (JNK2) (AID 2283171)
# Chain of human c-Jun N-terminal Kinases (JNK2), MAPK9 (gene 5601) (P45984 whole entry, looked up): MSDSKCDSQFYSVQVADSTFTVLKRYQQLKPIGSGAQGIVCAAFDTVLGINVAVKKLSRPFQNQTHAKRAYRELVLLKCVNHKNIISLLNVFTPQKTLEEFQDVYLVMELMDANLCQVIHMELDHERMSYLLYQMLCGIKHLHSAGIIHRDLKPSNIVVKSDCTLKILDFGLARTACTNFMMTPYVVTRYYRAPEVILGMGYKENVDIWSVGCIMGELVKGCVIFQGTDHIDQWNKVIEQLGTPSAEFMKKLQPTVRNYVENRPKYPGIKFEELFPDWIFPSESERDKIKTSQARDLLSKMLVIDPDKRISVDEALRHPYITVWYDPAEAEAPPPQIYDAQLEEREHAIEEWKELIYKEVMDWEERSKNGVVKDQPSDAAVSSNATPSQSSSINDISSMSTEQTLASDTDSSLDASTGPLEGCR
# Summary of the method: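 Chemicals first tested in duplicate at 25 uM, then in singleton concentration series up to 50 uM, against extracted JNK2 enzyme. Activity loss read by fluorescence with mobility-shift separation 1 h post-dose; DMSO baseline.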
# [14] = target: Mitogen-activated protein kinase 3 (Homo sapiens) (UniProt P27361); assay: NVS_ENZ_hMAPK3: NovaScreen (NVS) Enzymatic Assay for human Mitogen-Activated Protein Kinase 3 (MAPK 3) (AID 2283177)
# Chain of Mitogen-activated protein kinase 3 (Homo sapiens) (P27361 whole entry, looked up): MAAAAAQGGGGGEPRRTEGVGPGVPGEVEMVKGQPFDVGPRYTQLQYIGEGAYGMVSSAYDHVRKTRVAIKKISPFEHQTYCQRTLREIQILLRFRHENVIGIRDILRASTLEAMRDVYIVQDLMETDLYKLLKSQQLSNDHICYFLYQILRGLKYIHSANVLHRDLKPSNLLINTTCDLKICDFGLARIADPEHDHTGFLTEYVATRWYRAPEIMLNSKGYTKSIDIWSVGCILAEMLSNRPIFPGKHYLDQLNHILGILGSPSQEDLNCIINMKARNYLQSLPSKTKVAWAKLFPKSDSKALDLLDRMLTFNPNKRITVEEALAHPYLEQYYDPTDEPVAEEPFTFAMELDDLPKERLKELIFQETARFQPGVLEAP
# Summary of the method: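 Chemicals were first tested in duplicate at 25 uM, with hits re-run as concentration series (max 50 uM). Recombinant enzyme activity, measured 1 h post-dose in a cell-free format, was read by fluorescence/mobility shift relative to DMSO.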
# [15] = target: human Caspase 4 (CASP4), CASP4 (gene 837) (UniProt P49662); assay: NVS_ENZ_hCASP4: NovaScreen (NVS) Enzymatic Assay for human Caspase 4 (CASP4) (AID 2283143)
# Summary of the method: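 Compounds were first tested in duplicate at 25 uM, and hits were titrated singly to a 50 uM maximum. Recombinant protease from E. coli was read by fluorescence 2 h post-dose, and activity loss was fitted against the DMSO baseline.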
# [16] = target: CDK2 (gene 1017) (UniProt P24941); assay: NVS_ENZ_hCDK2: NovaScreen (NVS) Enzymatic Assay for human Cyclin-Cependent Kinase 2 (CDK2) (AID 2283144)
# Summary of the method: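 Compounds screened in duplicate at 25 uM, then in singleton concentration-response to a maximum of 50 uM, against recombinant CDK2; kinase activity read 1 hr after dosing by fluorescence with mobility-shift separation of substrate and product.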
# [17] = target: human Colony Stimulating Factor 1 Receptor (CSF1R), CSF1R (gene 1436) (UniProt P07333); assay: NVS_ENZ_hCSF1R: NovaScreen (NVS) Enzymatic Assay for human Colony Stimulating Factor 1 Receptor (CSF1R) (AID 2283150)
# Summary of the method: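 Compounds screened in duplicate at 25 uM, then concentration-response (top 50 uM) for those passing threshold such as 30% inhibition; recombinant CSF1R activity measured 1 h post-dosing via fluorescent substrate/product mobility-shift separation, loss of signal versus DMSO.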
# [18] = target: human Elastase, ELANE (gene 1991) (UniProt P08246); assay: NVS_ENZ_hElastase: NovaScreen (NVS) Enzymatic Assay for human Elastase (AID 2283153)
# Chain of human Elastase, ELANE (gene 1991) (P08246 whole entry, looked up): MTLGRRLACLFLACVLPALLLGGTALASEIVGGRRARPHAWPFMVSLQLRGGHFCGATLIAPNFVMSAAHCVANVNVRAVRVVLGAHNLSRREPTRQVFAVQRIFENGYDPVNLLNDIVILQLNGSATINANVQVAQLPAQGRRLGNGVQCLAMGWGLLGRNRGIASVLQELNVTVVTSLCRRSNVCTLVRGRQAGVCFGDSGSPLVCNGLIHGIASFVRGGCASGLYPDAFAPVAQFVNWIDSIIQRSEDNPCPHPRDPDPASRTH
# Summary of the method: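 Concentration-response to 50 uM max, run singly for chemicals passing a threshold (e.g., 30% inhibition) in a duplicate 25 uM single-point screen. Neutrophil-derived human elastase, absorbance read-out of enzyme activity at 1.5 h; DMSO baseline.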
# [19] = target: Collagenase 3 (Homo sapiens) (UniProt P45452); assay: NVS_ENZ_hMMP13: NovaScreen (NVS) Enzymatic Assay for human Matrix Metalloproteinase-13 (MMP13) (AID 2283182)
# Summary of the method: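 Recombinant MMP13 cleaving fluorescent substrate, cell-free, measured 1 h after dosing. Primary duplicate screen at 25 uM; actives tested in concentration-response up to 50 uM; loss of signal relative to DMSO.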
# [20] = target: human LYN Proto-Oncogene, Src family Tyrosine Kinase (LynA), LYN (gene 4067) (UniProt P07948); assay: NVS_ENZ_hLynA: NovaScreen (NVS) Enzymatic Assay for human LYN Proto-Oncogene, Src family Tyrosine Kinase (LynA) (AID 2283173)
# Summary of the method: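 Recombinant kinase with fluorescent substrate; product separated from substrate by electrophoretic mobility shift and read 1 h after dosing. Duplicate screen at 25 uM, then concentration-response up to 50 uM; activity scored as signal loss against DMSO.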
compound,measurement,setting,value
c1ccc2[nH]c(-c3cscn3)nc2c1,AC50,[1],25 µM (active)
same,outcome,[2],inactive
same,outcome,[3],inactive
same,outcome,[4],inactive
same,outcome,[5],inactive
same,AC50,[6],2.27 µM (active)
CN(C)C(=O)Nc1ccc(Cl)c(Cl)c1,outcome,[7],inactive
CCCOC(=O)NCCCN(C)C,outcome,[8],inactive
CC(=O)[C@H]1CC[C@H]2[C@@H]3CCC4=CC(=O)CC[C@]4(C)[C@H]3CC[C@]12C,outcome,[5],inactive
COc1nc(C)nc(NC(=O)NS(=O)(=O)c2ccccc2OCCCl)n1,AC50,[9],36.2 µM (active)
CCN(CC)C(=O)c1cccc(C)c1,outcome,[2],inactive
C[C@]12CC[C@@H]3c4ccc(O)cc4C[C@@H](CCCCCCCCCS(=O)CCCC(F)(F)C(F)(F)F)[C@H]3[C@@H]1CC[C@@H]2O (stereo partly specified),outcome,[10],inactive
same,outcome,[11],inactive
same,outcome,[3],inactive
CC(C)CCCCCCc1ccc(O)cc1,outcome,[4],inactive
same,outcome,[12],inactive
same,outcome,[5],inactive
same,outcome,[13],inactive
same,outcome,[14],inactive
same,outcome,[9],inactive
CCOC(=O)NCCOc1ccc(Oc2ccccc2)cc1,outcome,[11],inactive
same,outcome,[3],inactive
S=C([S-])NCCNC(=S)[S-].[Mn+2],outcome,[15],inactive
same,AC50,[16],11.4 µM (active)
same,outcome,[10],inactive
same,AC50,[1],3.93 µM (active)
same,AC50,[17],5.51 µM (active)
same,outcome,[11],inactive
same,outcome,[18],inactive
same,outcome,[4],inactive
same,AC50,[5],0.306 µM (active)
same,AC50,[14],10 µM (active)
same,AC50,[9],0.468 µM (active)
same,AC50,[19],6.6 µM (active)
CCOC(=O)C(C)Oc1ccc(Oc2nc3ccc(Cl)cc3o2)cc1 (stereo unspecified),outcome,[8],inactive
same,outcome,[2],inactive
same,outcome,[19],inactive
COC(=O)c1ccccc1C(=O)O,outcome,[20],inactive
O=C(Nc1ccc([N+](=O)[O-])cc1Cl)c1cc(Cl)ccc1O,outcome,[14],inactive
same,outcome,[9],inactive
COCCO,outcome,[13],inactive
CC(C)(c1ccc(O)cc1)c1ccc(O)cc1,outcome,[10],inactive
same,outcome,[2],inactive
same,outcome,[6],inactive
same,outcome,[13],inactive
same,outcome,[14],inactive
same,outcome,[19],inactive
CCCN(CCC)c1c([N+](=O)[O-])cc(C(F)(F)F)c(N)c1[N+](=O)[O-],outcome,[10],inactive
same,outcome,[8],inactive
C#CCOC(=O)[C@@H](C)Oc1ccc(Oc2ncc(Cl)cc2F)cc1,outcome,[11],inactive
same,outcome,[18],inactive
N[C@@H](Cc1cc(I)c(Oc2ccc(O)c(I)c2)c(I)c1)C(=O)O,outcome,[16],inactive
same,AC50,[11],6.35 µM (active)
same,outcome,[18],inactive
same,outcome,[3],inactive
same,AC50,[6],5.49 µM (active)
same,outcome,[9],inactive
same,AC50,[19],5.14 µM (active)
CCCCOC(=O)C(C)Oc1ccc(Oc2ccc(C(F)(F)F)cn2)cc1 (stereo unspecified),outcome,[17],inactive
CSC(=O)c1cccc2nnsc12,outcome,[12],inactive
c1ccc(Nc2ccccc2)cc1,outcome,[6],inactive
